Assay results taken from the supplement of paper PMC4022240.
± gives the standard deviation.

Legend:
Test in all cases: peptide microarray binding signal (635 nm), min-max normalized on array (fraction of array maximum); higher = stronger binding
[1] = molecular target: T1, HaloTag-ATRX ADD domain (163-292)
T1 chain: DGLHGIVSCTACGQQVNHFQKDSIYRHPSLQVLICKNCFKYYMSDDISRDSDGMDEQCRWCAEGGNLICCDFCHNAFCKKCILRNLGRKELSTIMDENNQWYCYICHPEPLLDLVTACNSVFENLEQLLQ
Summary of the method: (§1)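 An Axon GenePix 4000B scanned the arrays at 635 nm for signal and at 532 nm to catch misprints. Those arrays held histone 13-mer peptide–cellulose conjugates printed in triplicate on nitrocellulose with a Cy3 tracer, blocked overnight at 4°C and probed for 1 h at 4°C with biotin-labelled HaloTag reader fusions (10 nM to 1 μM) plus streptavidin-Alexa Fluor 647 or with rabbit histone antibodies (1:10,000 to 1:2,000) plus anti-rabbit Alexa 647. Each binding signal is a triplicate-spot mean intensity, scaled min-max within its library.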

[2] = molecular target: HaloTag-ING2 PHD (mouse Ing2 200-280)
Summary of the method: as §1

[3] = molecular target: anti-H3K4me3 antibody ab8580
Summary of the method: as §1

[4] = molecular target: anti-H3K9me3 antibody ab8898
Summary of the method: as §1

[5] = peptide region: H3 20-32, peptide modifications: H3K23ac H3K27me1, binder concentration: 1:2,000 dilution
[6] = peptide region: H3 20-32, peptide modifications: H3K23ac H3K27me1, binder concentration: 1:10,000 dilution
[7] = peptide region: H3 20-32, peptide modifications: H3K23ac, binder concentration: 1:2,000 dilution
[8] = peptide region: H3 20-32, peptide modifications: H3K23ac, binder concentration: 1:10,000 dilution
[9] = peptide region: H3 20-32, peptide modifications: H3K23me1 H3K27me1, binder concentration: 1:2,000 dilution
[10] = peptide region: H3 20-32, peptide modifications: H3K23me1 H3K27me1, binder concentration: 1:10,000 dilution
[11] = peptide region: H3 20-32, peptide modifications: H3K23me1 H3K27me3, binder concentration: 1:2,000 dilution
[12] = peptide region: H3 20-32, peptide modifications: H3K23me1 H3K27me3, binder concentration: 1:10,000 dilution
[13] = peptide region: H3 11-23, peptide modifications: H3R17me2s, binder concentration: 1:2,000 dilution
[14] = peptide region: H3 11-23, peptide modifications: H3R17me2s, binder concentration: 1:10,000 dilution
[15] = peptide region: H3 11-23, peptide modifications: H3R17me2a, binder concentration: 1:2,000 dilution
[16] = peptide region: H3 11-23, peptide modifications: H3R17me2a, binder concentration: 1:10,000 dilution
[17] = peptide region: H3 20-32, peptide modifications: H3K23me1 H3K27ac, binder concentration: 1:2,000 dilution
[18] = peptide region: H3 20-32, peptide modifications: H3K23me1 H3K27ac, binder concentration: 1:10,000 dilution
[19] = peptide region: H3 11-23, peptide modifications: H3R17me2s H3K18me1, binder concentration: 1:2,000 dilution
[20] = peptide region: H3 11-23, peptide modifications: H3R17me2s H3K18me1, binder concentration: 1:10,000 dilution
[21] = peptide region: H3 11-23, peptide modifications: H3R17me2a H3K18me2, binder concentration: 1:2,000 dilution
[22] = peptide region: H3 11-23, peptide modifications: H3R17me2a H3K18me2, binder concentration: 1:10,000 dilution
[23] = peptide region: H3 20-32, peptide modifications: H3K23ac H3K27ac, binder concentration: 1:2,000 dilution
[24] = peptide region: H3 20-32, peptide modifications: H3K23ac H3K27ac, binder concentration: 1:10,000 dilution

LATKAARKSAPAT [H3 20-32 L A T Kac A A R Kme S A P A T]
peptide microarray binding signal ([1]; peptide region: H3 20-32, peptide modifications: H3K23ac H3K27me1, binder concentration: 50 nM): 0.0068 ± 0.00024 | peptide microarray binding signal ([1]; peptide region: H3 20-32, peptide modifications: H3K23ac H3K27me1, binder concentration: 500 nM): 0.0141 ± 0.0013 | peptide microarray binding signal ([2]; peptide region: H3 20-32, peptide modifications: H3K23ac H3K27me1, binder concentration: 10 nM): 0.0291 ± 0.00095 | peptide microarray binding signal ([2]; peptide region: H3 20-32, peptide modifications: H3K23ac H3K27me1, binder concentration: 100 nM): 0.0373 ± 0.0027 | peptide microarray binding signal [3, 5]: 0.0154 ± 0.0014 | peptide microarray binding signal [3, 6]: 0.0175 ± 0.003 | peptide microarray binding signal [4, 5]: 0.00459 ± 0.00035 | peptide microarray binding signal [4, 6]: 0.00513 ± 0.00045

LATKAARKSAPAT [H3 20-32 L A T Kac A A R K S A P A T]
peptide microarray binding signal ([1]; peptide region: H3 20-32, peptide modifications: H3K23ac, binder concentration: 50 nM): 0.00514 ± 8.6e-05 | peptide microarray binding signal ([1]; peptide region: H3 20-32, peptide modifications: H3K23ac, binder concentration: 500 nM): 0.00843 ± 0.00057 | peptide microarray binding signal ([2]; peptide region: H3 20-32, peptide modifications: H3K23ac, binder concentration: 10 nM): 0.0139 ± 0.0003 | peptide microarray binding signal ([2]; peptide region: H3 20-32, peptide modifications: H3K23ac, binder concentration: 100 nM): 0.021 ± 0.00086 | peptide microarray binding signal [3, 7]: 0.00479 ± 0.00097 | peptide microarray binding signal [3, 8]: 0.00388 ± 0.00011 | peptide microarray binding signal [4, 7]: 0.002703 ± 1.4e-05 | peptide microarray binding signal [4, 8]: 0.00265 ± 8.4e-05

LATKAARKSAPAT [H3 20-32 L A T Kme A A R Kme S A P A T]
peptide microarray binding signal ([1]; peptide region: H3 20-32, peptide modifications: H3K23me1 H3K27me1, binder concentration: 50 nM): 0.00404 ± 0.00027 | peptide microarray binding signal ([1]; peptide region: H3 20-32, peptide modifications: H3K23me1 H3K27me1, binder concentration: 500 nM): 0.00976 ± 0.00044 | peptide microarray binding signal ([2]; peptide region: H3 20-32, peptide modifications: H3K23me1 H3K27me1, binder concentration: 10 nM): 0.015 ± 0.00066 | peptide microarray binding signal ([2]; peptide region: H3 20-32, peptide modifications: H3K23me1 H3K27me1, binder concentration: 100 nM): 0.0215 ± 0.0021 | peptide microarray binding signal [3, 9]: 0.0102 ± 0.0036 | peptide microarray binding signal [3, 10]: 0.01 ± 0.00092 | peptide microarray binding signal [4, 9]: 0.00488 ± 0.00067 | peptide microarray binding signal [4, 10]: 0.0045 ± 0.00019

LATKAARKSAPAT [H3 20-32 L A T Kme A A R Kme3 S A P A T]
peptide microarray binding signal ([1]; peptide region: H3 20-32, peptide modifications: H3K23me1 H3K27me3, binder concentration: 50 nM): 0.005266 ± 3.8e-05 | peptide microarray binding signal ([1]; peptide region: H3 20-32, peptide modifications: H3K23me1 H3K27me3, binder concentration: 500 nM): 0.00848 ± 0.00016 | peptide microarray binding signal ([2]; peptide region: H3 20-32, peptide modifications: H3K23me1 H3K27me3, binder concentration: 10 nM): 0.0135 ± 0.00027 | peptide microarray binding signal ([2]; peptide region: H3 20-32, peptide modifications: H3K23me1 H3K27me3, binder concentration: 100 nM): 0.01991 ± 8.1e-05 | peptide microarray binding signal [3, 11]: 0.0287 ± 0.0026 | peptide microarray binding signal [3, 12]: 0.0313 ± 0.0019 | peptide microarray binding signal [4, 11]: 0.078 ± 0.0011 | peptide microarray binding signal [4, 12]: 0.0363 ± 0.0019

TGGKAPRKQLATK [H3 11-23 T G G K A P Rme2s K Q L A T K]
peptide microarray binding signal ([1]; peptide region: H3 11-23, peptide modifications: H3R17me2s, binder concentration: 50 nM): 0.00332 ± 8.4e-05 | peptide microarray binding signal ([1]; peptide region: H3 11-23, peptide modifications: H3R17me2s, binder concentration: 500 nM): 0.00543 ± 0.00073 | peptide microarray binding signal ([2]; peptide region: H3 11-23, peptide modifications: H3R17me2s, binder concentration: 10 nM): 0.003163 ± 1.7e-05 | peptide microarray binding signal ([2]; peptide region: H3 11-23, peptide modifications: H3R17me2s, binder concentration: 100 nM): 0.00411 ± 0.00034 | peptide microarray binding signal [3, 13]: 0.001 ± 5.2e-05 | peptide microarray binding signal [3, 14]: 0.00108 | peptide microarray binding signal [4, 13]: 0.00128 ± 0.00017 | peptide microarray binding signal [4, 14]: 0.0011 ± 4e-05

TGGKAPRKQLATK [H3 11-23 T G G K A P Rme2a K Q L A T K]
peptide microarray binding signal ([1]; peptide region: H3 11-23, peptide modifications: H3R17me2a, binder concentration: 50 nM): 0.0047 ± 0.00017 | peptide microarray binding signal ([1]; peptide region: H3 11-23, peptide modifications: H3R17me2a, binder concentration: 500 nM): 0.00767 ± 0.00072 | peptide microarray binding signal ([2]; peptide region: H3 11-23, peptide modifications: H3R17me2a, binder concentration: 10 nM): 0.00328 ± 9.3e-05 | peptide microarray binding signal ([2]; peptide region: H3 11-23, peptide modifications: H3R17me2a, binder concentration: 100 nM): 0.00921 ± 0.0033 | peptide microarray binding signal [3, 15]: 0.001001 ± 8.5e-06 | peptide microarray binding signal [3, 16]: 0.000742 | peptide microarray binding signal [4, 15]: 0.00116 ± 7.7e-05 | peptide microarray binding signal [4, 16]: 0.00156 ± 3e-05

LATKAARKSAPAT [H3 20-32 L A T Kme A A R Kac S A P A T]
peptide microarray binding signal ([1]; peptide region: H3 20-32, peptide modifications: H3K23me1 H3K27ac, binder concentration: 50 nM): 0.0232 ± 0.00051 | peptide microarray binding signal ([1]; peptide region: H3 20-32, peptide modifications: H3K23me1 H3K27ac, binder concentration: 500 nM): 0.0506 ± 0.0021 | peptide microarray binding signal ([2]; peptide region: H3 20-32, peptide modifications: H3K23me1 H3K27ac, binder concentration: 10 nM): 0.058 ± 0.0036 | peptide microarray binding signal ([2]; peptide region: H3 20-32, peptide modifications: H3K23me1 H3K27ac, binder concentration: 100 nM): 0.0801 ± 0.006 | peptide microarray binding signal [3, 17]: 0.0267 ± 0.0037 | peptide microarray binding signal [3, 18]: 0.0268 ± 0.003 | peptide microarray binding signal [4, 17]: 0.0161 ± 0.0018 | peptide microarray binding signal [4, 18]: 0.0113 ± 0.0012

TGGKAPRKQLATK [H3 11-23 T G G K A P Rme2s Kme Q L A T K]
peptide microarray binding signal ([1]; peptide region: H3 11-23, peptide modifications: H3R17me2s H3K18me1, binder concentration: 50 nM): 0.00755 ± 0.00027 | peptide microarray binding signal ([1]; peptide region: H3 11-23, peptide modifications: H3R17me2s H3K18me1, binder concentration: 500 nM): 0.00986 ± 0.00028 | peptide microarray binding signal ([2]; peptide region: H3 11-23, peptide modifications: H3R17me2s H3K18me1, binder concentration: 10 nM): 0.0187 ± 0.00059 | peptide microarray binding signal ([2]; peptide region: H3 11-23, peptide modifications: H3R17me2s H3K18me1, binder concentration: 100 nM): 0.0288 ± 0.002 | peptide microarray binding signal [3, 19]: 0.0153 ± 0.0029 | peptide microarray binding signal [3, 20]: 0.0127 ± 0.0012 | peptide microarray binding signal [4, 19]: 0.00368 ± 0.00012 | peptide microarray binding signal [4, 20]: 0.00254 ± 3.9e-05

TGGKAPRKQLATK [H3 11-23 T G G K A P Rme2a Kme2 Q L A T K]
peptide microarray binding signal ([1]; peptide region: H3 11-23, peptide modifications: H3R17me2a H3K18me2, binder concentration: 50 nM): 0.00937 ± 0.0035 | peptide microarray binding signal ([1]; peptide region: H3 11-23, peptide modifications: H3R17me2a H3K18me2, binder concentration: 500 nM): 0.011 ± 0.00034 | peptide microarray binding signal ([2]; peptide region: H3 11-23, peptide modifications: H3R17me2a H3K18me2, binder concentration: 10 nM): 0.0112 ± 0.0018 | peptide microarray binding signal ([2]; peptide region: H3 11-23, peptide modifications: H3R17me2a H3K18me2, binder concentration: 100 nM): 0.0143 ± 0.00077 | peptide microarray binding signal [3, 21]: 0.00423 ± 0.00094 | peptide microarray binding signal [3, 22]: 0.0032 ± 0.00019 | peptide microarray binding signal [4, 21]: 0.00186 ± 6.1e-05 | peptide microarray binding signal [4, 22]: 0.001787 ± 1.7e-05

LATKAARKSAPAT [H3 20-32 L A T Kac A A R Kac S A P A T]
peptide microarray binding signal ([1]; peptide region: H3 20-32, peptide modifications: H3K23ac H3K27ac, binder concentration: 50 nM): 0.0196 ± 0.0013 | peptide microarray binding signal ([1]; peptide region: H3 20-32, peptide modifications: H3K23ac H3K27ac, binder concentration: 500 nM): 0.0397 ± 0.0034 | peptide microarray binding signal ([2]; peptide region: H3 20-32, peptide modifications: H3K23ac H3K27ac, binder concentration: 10 nM): 0.0424 ± 0.0038 | peptide microarray binding signal ([2]; peptide region: H3 20-32, peptide modifications: H3K23ac H3K27ac, binder concentration: 100 nM): 0.0536 ± 0.0026 | peptide microarray binding signal [3, 23]: 0.0164 ± 0.0012 | peptide microarray binding signal [3, 24]: 0.0172 ± 0.00041 | peptide microarray binding signal [4, 23]: 0.016 ± 0.002 | peptide microarray binding signal [4, 24]: 0.00848 ± 0.00094
